High-throughput results from PubChem.
Shown are actives, neighbours in structure and some others; about 19% of the full set was active somewhere.
TDP1 cell noCPT = qHTS for Inhibitors of human tyrosyl-DNA phosphodiesterase 1 (TDP1): qHTS in cells in absence of CPT. Potency, µM (highest dose often 46.2 µM), inactives show at the top dose activity change, negative = growth inhibition, usual class: inhibitors. 15% of 420,000 active. DT40 Tdp1-/- hTDP1 cells, no CPT, ATP luminescence, 48 h; also: nearly all actives have a fitted effect of over 55% in size
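Camptothecin absent (DMSO only). Human TDP1-complemented DT40 knockout cells, 400 cells/well, 37 °C for minimum 48 hr; ATP measured via CellTiter-Glo, 30 min dark incubation, luminescence.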
KB-V1 cytotox = KB-V1 MDR subline cytotoxicity | KB-V1 MDR cells viability, CellTiter-Glo, 72 h | Potency, µM (top dose mostly 46.1 µM), actives largely listed as cytotoxic | 3.4% of 400,000 active | AID 1347076; also: nearly all actives have a fitted effect of over 60% in size
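KB-V1 cells (P-gp-expressing MDR subline of KB-3-1) in phenol-red-free DMEM with 10% FBS were exposed to library compounds over a concentration series for 72 h at 37 degrees C. Viability read by CellTiter-Glo luminescence; concentration-effect curves fitted after normalization.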
TDP1 cell CPT = growth inhibition of DT40 Tdp1-/-;hTDP1 cells with camptothecin (screen for TDP1 inhibitors) | AID 686979 | 12% of 420,000 active | chicken DT40 Tdp1-/-;hTDP1 cells + 20 nM CPT, ATP luminescence, 48 h | Potency, µM (titrated, usually from 46.2 µM), for the others: top-dose activity change, negative = growth inhibition, hits mostly inhibitors; also: nearly all actives have a fitted effect of over 55% in size
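Cell growth measured by CellTiter-Glo luminescence after a minimum 48 h, 37 C compound exposure with 20 nM CPT in Tdp1-knockout DT40 cells stably expressing hTDP1, seeded 400/well; qHTS titration format.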
HT1080-NT tox = kills 2HG-producing HT-1080-NT fibrosarcoma cells; HT-1080-NT fibrosarcoma viability, CellTiter-Glo ATP luminescence, 48 h; Potency, µM (doses to about 46.1 µM), for inactives: at the top dose activity, negative = less viability, most hits filed as cytotoxic; 1.6% of 360,000 active; AID 686970;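 also: NT is the 2HG producing partner of a matched IDH1 knockdown line; 0% = DMSO-treated cells and -100% = media-only wells without cells; nearly all actives have a fitted effect of over 55% in size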
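Luminescent CellTiter-Glo readout after 48 hours of compound exposure at 37 degrees C defined viability of HT-1080-NT cells. Activity was normalized to DMSO wells and cell-free media wells; concentration-response curves were fitted and assigned curve classes.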
HT1080 IDH1KD tx = toxicity to HT-1080 IDH1 knockdown cells (counter line); HT-1080 IDH1 knockdown viability, ATP luminescence, 48 h; Potency, µM (doses to about 46.1 µM), without a hit: top-dose activity, negative = toxicity, hits mostly cytotoxic; 2% of 360,000 active;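 also: 0% = DMSO wells and -100% = cell-free medium wells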
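HT-1080-IDH1KD cells (IDH1 knocked down), 750/well in RPMI with 5% FBS, treated with compound 48 h at 37 degrees C. Viability by CellTiter-Glo luminescence, normalised to DMSO and no-cell wells; concentration-response curves classed.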
KB-3-1 tox = KB-3-1 parental cell cytotoxicity | Potency, µM (series often up to 46.1 µM), actives largely listed as cytotoxic | 1.4% of 400,000 active | AID 1347075 | KB-3-1 viability, CellTiter-Glo ATP luminescence, 72 h; also: nearly all actives have a fitted effect of over 60% in size
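Parental KB-3-1 adenocarcinoma cells in phenol-red-free DMEM with 10% FBS were pin-treated with compounds at several concentrations, incubated 72 h at 37 °C, and viability read by CellTiter-Glo luminescence; concentration-effect curves were fitted after normalization.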
An asterisk follows results filed as active; i = inactive; ? = inconclusive; / = no result given. Calls follow the shape of the dose curve; as a rule, active = well fitted curve in the direction sought with a large enough effect; inconclusive = small, poorly fitted or top-dose-only effect, or another doubt; inactive = no such curve, though single readings can be large; an effect the other way counts as inactive or inconclusive. Unless noted, % is scaled to controls: 0 for no effect and ±100 for the full control effect; potency is read from the fitted curve at half-maximal effect.

SMILES | TDP1 cell noCPT | KB-V1 cytotox | TDP1 cell CPT | HT1080-NT tox | HT1080 IDH1KD tx | KB-3-1 tox
CC(C)Oc1ccc(CNC(=O)c2cccc(NC(=O)N3CCSc4ncccc43)c2)cc1 | 20.6µM* | i | ? | / | / | i
COc1ccc(-c2cc(C(=O)N3CCN(c4ccccc4O)CC3)c3ccccc3n2)cc1OC | 18.4µM* | ? | ? | -27.1% | -29.3% | ?
CN(C)c1ccc(CN(CC2CCCO2)C(=O)COc2ccccc2Cl)cc1 (stereo not given) | 18.4µM* | / | ? | / | / | /
O=C(CNC(=O)c1ccco1)N=Nc1c(O)n(CCc2ccccc2)c2ccccc12 | 3.66µM* | 3.66µM* | 5.17µM* | 4.11µM* | 1.84µM* | 1.3µM*
CN(C)S(=O)(=O)N1CCC(Oc2ccc(C(=O)NC3CCOC(C)(C)C3)cc2)CC1 (stereo not given) | -14.7% | i | -13.5% | 11.0% | 10.3% | i
O=C(Cn1c(=O)oc2ccccc21)Nc1ccc(F)cc1 | -5.0% | i | -13.5% | 7.3% | 1.8% | i
CCOC(=O)C1=C(C)NC(=O)NC1c1ccc(-c2ccc(F)cc2)o1 (stereo not given) | -26.5% | ? | -20.8% | -2.1% | -15.0% | i
CCN(CC)C(=O)C1=C(C)N(Cc2ccc(OC)cc2)C(=O)C(CC(=O)NCC2CCCCC2)C1 (stereo not given) | 20.6µM* | i | ? | -6.7% | 9.0% | i
CCCC(=O)N1CCC1(C)C(=O)Nc1scc(C)c1C#N (stereo not given) | 14.6µM* | i | 20.6µM* | 26.6% | 20.1% | i
O=C(NCc1ccc(F)cc1)C1CCC(CNS(=O)(=O)c2cccs2)CC1 (stereo not given) | -29.4% | ? | 3.9% | -12.9% | -0.9% | i
CCOC(=O)C1CCCN(C(=O)CCCn2nnnc2CN2CCOCC2)C1 (stereo not given) | 21.7% | i | -0.4% | 12.6% | 18.1% | i
CCOC(=O)CC1C(=O)NCCN1C(=O)COc1ccc(C(C)(C)C)cc1 (stereo not given) | -20.3% | i | -4.4% | ? | 10.2% | i
O=C(Cn1ccc2cc(S(=O)(=O)N3CCCCCC3)ccc21)NCc1cccc(Cl)c1 | 18.4µM* | / | ? | / | / | /
CCc1sc(NC(=O)C(C)C)nc1-c1ccccc1 | 5.0% | i | 8.4% | 16.1% | -5.3% | i
CCn1c(/C=C/c2ccccc2C)nc2ccccc2c1=O | ? | i | ? | -6.4% | -1.8% | i
CCOc1ccc(NC(=O)CN(C)C(=O)c2ccc(COc3ccccc3)cc2)cc1OCC | -17.6% | 9.2µM* | ? | -5.0% | -6.8% | i
CC(=O)c1cccc(NC(=O)c2cc(S(=O)(=O)N3CCOCC3)cs2)c1 | -20.0% | i | -10.9% | -1.2% | 8.5% | i
